Sampled rows, rich in hits. Any-hit rate of the full collection: about 28%.
CYP2C19 activ: increases human CYP2C19 enzyme activity; P33261; recombinant CYP2C19, luciferin-H EGE luminescence; active compounds read high; 0 = fully inhibited enzyme, 1 = untreated enzyme; activation factor at 5 µM; 96,000 tested, under 10 active;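 active means activation factor of at least 2 at 5 µM in the primary screen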;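 further: 0 = wells with 2.5 mM tranylcypromine and 1 = vehicle-only wells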
CYP2C9 activ: increases human cytochrome P450 2C9 activity | AID 1024 | actives 1.4% (n = 96,000) | recombinant CYP2C9, luciferin-H conversion, luminescence; active compounds read high; factor 1 = untreated enzyme, 0 = blocked | activation factor at 5 µM | P11712;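 active means activation factor of 2 or more for CYP2C9 at a 5 µM dose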;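 further: 0 = sulfaphenazole-blocked wells and 1 = vehicle-only wells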
Target sequence (P11712 whole entry, looked up): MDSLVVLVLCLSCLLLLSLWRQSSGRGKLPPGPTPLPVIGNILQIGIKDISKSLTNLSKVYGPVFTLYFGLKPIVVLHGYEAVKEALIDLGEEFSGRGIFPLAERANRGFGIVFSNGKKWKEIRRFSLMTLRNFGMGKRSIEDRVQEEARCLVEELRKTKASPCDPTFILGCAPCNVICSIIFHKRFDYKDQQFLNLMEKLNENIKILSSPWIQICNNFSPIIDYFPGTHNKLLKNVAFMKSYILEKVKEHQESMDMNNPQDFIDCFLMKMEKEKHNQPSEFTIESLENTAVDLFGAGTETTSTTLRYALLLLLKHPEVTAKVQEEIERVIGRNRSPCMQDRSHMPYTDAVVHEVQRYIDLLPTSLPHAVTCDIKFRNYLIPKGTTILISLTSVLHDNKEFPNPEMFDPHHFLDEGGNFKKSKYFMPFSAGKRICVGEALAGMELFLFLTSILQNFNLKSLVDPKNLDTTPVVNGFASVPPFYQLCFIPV
CD11b adhes inh: blocks human CD11b/CD18 adhesion to fibrinogen. P05107+P11215. K562 CD11b/CD18 adhesion to fibrinogen, ATPlite luminescence; Mn2+ added to activate the integrin. inhibition, % at 10 µM. actives 0.54% (n = 93,000);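 active means primary inhibition of 50% or more at 10 µM, then 40% or more on retest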
CYP2C19 inh: inhibitors of human CYP2C19; actives 21% (n = 96,000); P33261; CYP2C19 Supersomes, luciferin-H EGE luminescence, 30 min; AID 778; inhibition, % at 5 µM;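 active means CYP2C19 inhibition above a set limit at 5 µM in the primary screen, cut at about 50% in these data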;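 further: plate controls were negative control wells for no effect and 2.5 mM tranylcypromine positive control for full effect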
CD11b adhes enh: enhancers of human CD11b/CD18 binding to fibrinogen. P05107+P11215. K562 CD11b/CD18 adhesion to fibrinogen, ATPlite luminescence. activation, % at 10 µM. actives 0.07% (n = 93,000);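 active means 10 µM primary screen giving 50% or more activity, confirmed by 40% or more on retest at that dose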
CYP2C9 inhib: blocks human cytochrome P450 2C9 | actives 20% (n = 96,000) | CYP2C9 Supersomes, luciferin-H conversion, luminescence | P11712 | AID 777 | inhibition, % at 5 µM;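 active means blocking of liver enzyme CYP2C9 beyond about 50% at 5 µM, limit read from the data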
Numbers without * were called inactive; / = no result given; ! = not active in a repeat.

SMILES	CYP2C19 activ	CYP2C9 activ	CD11b adhes inh	CYP2C19 inh	CD11b adhes enh	CYP2C9 inhib
C/C(=N\N1CCN(C)CC1)c1c(O)n(Cc2ccccc2)c(=O)[nH]c1=O	/	/	5.1	/	-1.3	/
O=C(Nc1cccc(C(F)(F)F)c1)c1cccn(Cc2ccc3c(c2)OC(F)(F)O3)c1=O	0.8	0.4	/	20.4	/	64.8*
C=CCn1c(O)c(C(C)=NCCc2ccccc2)c(=O)[nH]c1=O	0.9	0.7	-1.1	5.6	-0.2	25.3
Cc1cccc(N2CCc3c2nc2ccccc2c3N)c1	0.7	0.9	7.9	76.7*!	-0.4	65.0*!
CC1=NN(c2ccccc2)C(=O)C1/C=C1\C(=O)NC(=O)N(c2ccc(C)c(C)c2)C1=O (centres undefined)	1.1	0.3	-17.0	-14.8	-0.6	67.7*
CC1(C)CN=C(Nc2ccc(F)c(F)c2)S1	0.4	0.7	-0.3	61.6*	-0.4	25.9
CCN(CCNc1ccc([N+](=O)[O-])c2cccnc12)S(=O)(=O)c1ccccc1	/	/	-11.1	/	43.1	/
CC(=NCc1ccco1)c1c(O)n(-c2ccccc2)c(=O)[nH]c1=O	0.4	0.9	4.8	56.5*	0.3	11.8
O=[N+]([O-])c1ccccc1CNCCc1ccc(F)cc1	0.1	1	-0.4	85.6*	2.3	-3.0
COc1ccc2c(c1OC)C(=O)OC2c1c(O)n(C2CCCCC2)c(=O)[nH]c1=O (centres undefined)	0.9	0.3	-20.6	5.8	-1.1	68.8*
O=c1[nH]c(=S)n(Cc2ccc(F)cc2)c(O)c1/C=N/N1CCCCCC1	/	/	25.8	/	8.1	/
CCC(CO)Nc1ccc([N+](=O)[O-])c2cccnc12 (centres undefined)	0.4	0.7	3.4	57.5*	7.0	26.8
CCCCSC1=NN1c1nc(N)nc(C)c1CC	0.6	0.7	-2.9	39.0	-2.5	34.3
C=CCn1c(O)c(C(C)=NCCO)c(=O)[nH]c1=O	1	1	26.4	-1.9	-4.3	4.9
Cc1ccc(O)c(CN2CCN(c3ccccc3)CC2)c1	0.1	0.3	4.6	92.7*	-3.4	72.0*
C(#CCN1CCOCC1)COCC#Cc1ccccc1	0.4	1	-8.0	59.8*	2.7	-3.1
O=C(CSC1c2ccccc2-c2ccccc21)N/N=C/c1ccccc1O	0.4	0.5	35.8	59.3*	-2.6	52.8*
CC(=NCCCn1ccnc1)c1c(O)n(C)c(=O)n(C)c1=O	0.9	0.9	5.7	13.7	-2.6	13.6
O=c1[nH]c(O)c(/C=C2\C=NN=C2c2ccccc2)c(=O)[nH]1	0.9	1	-7.6	8.6	-2.9	-2.7
COc1ccc2[nH]c(C)c(CCN3CCC(=O)C(C)C3C)c2c1 (centres undefined)	0.1	0.5	-34.9	88.6*	3.6	50.7*
CC(C)Oc1cccc(NC(=O)c2cccn(Cc3ccc4c(c3)OC(F)(F)O4)c2=O)c1	0.8	0.2	12.0	24.6	5.7	84.2*
CN(C)CCN=Cc1c(O)n(-c2cccc(C(F)(F)F)c2)c(=O)[nH]c1=O	1.1	1.2	9.0	-12.4	-0.9	-21.4
O=P1(NCc2ccco2)COc2ccccc2OC1	1	1	8.7	1.6	-0.4	-3.5
Cn1c(O)c(C=NCc2ccco2)c(=O)n(C)c1=O	0.5	0.7	-44.8	52.3*	6.3	27.9
CC12CN3CC(C)(CN(C1)C3c1cccs1)C2O (centres undefined)	0.4	1.1	9.1	58.2*	-2.9	-7.8
SMILES	CYP2C19 activ	CYP2C9 activ	CD11b adhes inh	CYP2C19 inh	CD11b adhes enh	CYP2C9 inhib
FC(F)(F)c1ccccc1CN1CCN(Cc2ccccc2)CC1	0.3	0.9	2.2	68.7*	0.2	12.1
O=C1NC(=S)NC(=O)C12C(c1ccc(F)cc1)NC(=S)NC2c1ccc(F)cc1 (centres undefined)	1.2	1.1	6.6	-20.6	-5.2	-12.6
CN(C)C1(CNC(=O)c2ccc(Cl)c(S(=O)(=O)NCc3ccco3)c2)CCCCC1	1.1	0.8	2.5	-8.1	-3.7	21.6
Cc1ccc(C(=O)Nc2ccc(-n3ccnc3P(=O)(O)c3ccccc3)cc2)cc1	1.1	1.1	0.6	-11.5	5.6	-10.5
C=CCn1c(O)c(C(CC)=NCCc2ccccc2)c(=O)[nH]c1=O	0.6	0.7	-3.3	36.1	0.5	26.1
C=CCn1c(O)c(C(C)=NCc2cccnc2)c(=O)[nH]c1=O	0.3	0.9	/	68.2*	/	8.0
CN1C(=O)C(=Cc2ccccc2Oc2ccc(Cl)c(F)c2)C(=O)N(C)C1=O	0.9	0.4	/	7.3	/	56.6*
COc1ccc(C(=O)C(Cc2ccccc2)N(C)C)cc1 (centres undefined)	0.6	1	-50.8	35.1	-1.4	-2.4
O=C(N/N=C1/CN2CCC1CC2)c1cc2ccccc2cc1O	1.1	1	/	-10.3	/	-3.5
COC(=O)C(O)(c1ccc(N(C)C(=O)COc2ccccc2)cc1)C(F)(F)F (centres undefined)	/	/	12.1	/	-3.8	/
CNC(=O)Oc1ccc2c(c1)C(=O)c1ccccc1CO2	0.4	0.6	2.5	60.6*	-1.7	39.6
COc1ccc(C)cc1NC(=O)c1c(C)nn(Cc2ccccc2)c1Cl	/	/	5.7	/	6.5	/
Clc1ccccc1CN1CCN(c2ccccc2Cl)CC1	0.6	0.9	5.4	44.5	-2.5	14.0
COc1ccc(CCN(C)Cc2ccncc2)cc1OC	0.2	0.3	-16.9	81.8*	1.2	67.3*
CCC(=NCc1ccco1)c1c(O)n(-c2ccccc2)c(=O)[nH]c1=O	0.5	0.9	-6.1	54.0*	-0.7	8.4
COCCOC(=O)C1=C(N)Oc2c(c(=O)oc3ccccc23)C1c1ccncc1 (centres undefined)	0	0	-8.5	96.1*	-1.7	96.8*
Cc1ccnc(-n2c(-c3ccccc3)nc3ccccc3c2=O)c1	1	1	-42.2	4.5	3.9	1.3
NC(=S)N/N=C/c1coc2ccccc2c1=O	/	/	-6.1	/	0.6	/
O=C(Nc1ccc(C(F)(F)F)cc1)c1cccn(Cc2ccc3c(c2)OC(F)(F)O3)c1=O	1.2	0.9	/	-18.3	/	11.6
CCCCn1c(O)c(C(CC)=NCCc2ccccc2)c(=O)[nH]c1=O	0.5	0.2	3.6	45.5	1.7	77.9*
Cc1ccc2c(c1)C1CN(C)CCC1N2C(=O)COc1ccc(S(=O)(=O)N2CCOCC2)cc1 (centres undefined)	0.9	1	-19.1	8.5	-3.6	2.4
CCCCn1c(O)c(C(CC)=NCc2ccc(F)cc2)c(=O)[nH]c1=O	0.6	0.3	/	40.8	/	71.4*
O=C1NC(=O)N(C2CCCCC2)C(=O)C1C1c2ccccc2C(=O)N1Cc1ccccc1 (centres undefined)	0.9	0.5	-0.9	8.1	4.2	47.1

Bioassay records as filed in PubChem BioAssay.
